Bioassay records deposited in PubChem by National Center for Advancing Translational Sciences (NCATS).
Sfp PPTase inh = Sfp phosphopantetheinyl transferase inhibition | Potency, µM, for the others: largest response in the series, negative = inhibition, actives largely listed as inhibitors | Biochemical Sfp PPTase activity, qHTS | actives 3.5% (n = 310,000) | AID 1490;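 also: the enzyme is Sfp with the accession as filed and its product quenches rhodamine fluorescence; 0% = enzyme reaction without inhibitor and -100% = no enzyme wells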
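Step 1, compound plus 15 nM Sfp-PPTase, 15 min, room temperature. Step 2, add rhodamine-CoA (5 uM) and BHQ-2-YbbR (12.5 uM). Step 3, read 525/598 nm fluorescence at 0 and 30 min.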
JMJD2A Tudor = inhibitors of human JMJD2A Tudor domain; actives 4.4% (n = 390,000); Potency, µM (titrated, usually from 114 µM), for the others: at the highest dose activity change, negative = inhibition, hits mostly inhibitors; AlphaScreen JMJD2A-Tudor / H3K4me3 peptide binding; AID 504339; also: % is scaled to controls: 0 for no effect and ±100 for the full control effect; nearly all actives have a fitted effect of over 50% in size
Target sequence (O75164 whole entry, looked up, the tested form may be a part): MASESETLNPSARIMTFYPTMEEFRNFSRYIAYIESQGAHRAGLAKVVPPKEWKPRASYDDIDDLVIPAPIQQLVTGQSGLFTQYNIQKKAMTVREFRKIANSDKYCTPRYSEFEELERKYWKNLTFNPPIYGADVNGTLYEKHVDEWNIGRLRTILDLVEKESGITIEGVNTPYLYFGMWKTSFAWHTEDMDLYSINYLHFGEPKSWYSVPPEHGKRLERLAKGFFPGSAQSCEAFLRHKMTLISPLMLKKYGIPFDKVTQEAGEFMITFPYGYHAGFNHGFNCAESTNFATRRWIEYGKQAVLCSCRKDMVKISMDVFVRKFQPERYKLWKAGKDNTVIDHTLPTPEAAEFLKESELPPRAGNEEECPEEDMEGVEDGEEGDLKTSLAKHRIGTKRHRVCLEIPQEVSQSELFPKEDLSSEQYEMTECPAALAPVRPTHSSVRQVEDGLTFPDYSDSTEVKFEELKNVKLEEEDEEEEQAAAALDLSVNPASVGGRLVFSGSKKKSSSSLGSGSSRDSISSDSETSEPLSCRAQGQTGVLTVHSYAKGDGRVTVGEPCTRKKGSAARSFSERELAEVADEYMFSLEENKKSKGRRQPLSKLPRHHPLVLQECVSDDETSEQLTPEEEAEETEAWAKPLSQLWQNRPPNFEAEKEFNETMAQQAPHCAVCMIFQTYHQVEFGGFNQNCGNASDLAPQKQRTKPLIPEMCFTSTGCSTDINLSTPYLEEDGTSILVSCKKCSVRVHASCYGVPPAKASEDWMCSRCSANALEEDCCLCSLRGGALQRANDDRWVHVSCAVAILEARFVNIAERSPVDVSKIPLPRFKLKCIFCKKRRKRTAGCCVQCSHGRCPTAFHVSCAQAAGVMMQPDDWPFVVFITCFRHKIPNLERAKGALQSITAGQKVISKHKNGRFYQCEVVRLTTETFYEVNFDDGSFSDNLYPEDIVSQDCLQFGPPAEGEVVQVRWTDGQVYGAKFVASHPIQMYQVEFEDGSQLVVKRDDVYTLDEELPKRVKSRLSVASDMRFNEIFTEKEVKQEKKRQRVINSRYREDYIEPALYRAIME
BAZ2B inh = blocks human BAZ2B. actives 4.4% (n = 360,000). AlphaScreen BAZ2B-H3K14Ac peptide displacement. Q9UIF8. Potency, µM (top dose mostly 114 µM), for inactives: top-dose activity change, negative = inhibition, most hits filed as inhibitors. AID 504333; also: % is scaled to controls: 0 for no effect and ±100 for the full control effect; nearly all actives have a fitted effect of over 60% in size
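Compounds, titrated to a top concentration of 110 uM, were incubated 30 min at room temperature with preformed BAZ2B/acetyl-K14 H3 peptide complex (50 nM each). Proximity signal was measured by AlphaScreen after 20 min with beads.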
HP1b binding inh = HP1-beta chromodomain-methylated histone interaction inhibition; P83916; AlphaScreen HP1-beta / biotin-H3K9me3 peptide binding; Potency, µM (series often up to 114 µM), for inactives: at the top dose activity change, negative = inhibition, hits mostly inhibitors; actives 0.56% (n = 390,000); AID 540317; also: nearly all actives have a fitted effect of over 70% in size
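AlphaScreen: HP1-beta (50 nM) preformed 30 min with biotin-H3(1-18)K9me3 peptide (50 nM) in PBS pH 7.4, 0.01% Tween-20. Compound added for 30 min at RT, then streptavidin donor/nickel chelate acceptor beads (10 ug/mL) for 30 min.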
G9a inh = inhibitors of human histone lysine methyltransferase G9a; Q96KQ7; G9a H3K9 monomethylation, AlphaScreen, 2 h; Potency, µM (doses to about 102 µM), inactives show at the highest dose activity, negative = inhibition, usual class: inhibitors; actives 8.8% (n = 350,000); AID 504332; also: % is scaled to controls: 0 for no effect and ±100 for the full control effect; nearly all actives have a fitted effect of over 75% in size
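Quantitative HTS format: methyltransferase activity on a biotin-tagged H3K9 peptide is measured by AlphaScreen, using a rabbit anti-monomethyl-H3K9 antibody with streptavidin donor and anti-IgG acceptor beads. Final levels are 20 nM enzyme, 500 nM peptide, 20 uM SAM; 2 h RT.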
An asterisk follows results filed as active; ? = inconclusive; · = no result given; [ ] = dose if it differs, or a comment. This is a sample that favours compounds with a hit; in the whole collection about 12% have one here. Calls follow the shape of the dose curve; as a rule, active = well fitted curve in the direction sought with a large enough effect; inconclusive = small, poorly fitted or top-dose-only effect, or another doubt; inactive = no such curve, though single readings can be large; an effect the other way counts as inactive or inconclusive. Potency is read from the fitted curve at half-maximal effect.

SMILES	Sfp PPTase inh	JMJD2A Tudor	BAZ2B inh	HP1b binding inh	G9a inh
COc1ccc(-c2nc(C#N)c(N3CCN(c4ccccc4)CC3)o2)cc1	-25%	?	?	-24%	8.9µM*
Cc1nn(-c2cc(N3CCCCCC3)ccc2[N+](=O)[O-])c(=O)c2ccccc12	1%	?	-32%[57.1 µM]	-14%	-8%
Oc1ccc(C(c2nnnn2CCc2ccccc2)N2CCN(c3nc4ccccc4s3)CC2)cc1 (stereo not given)	19%	-12%[11.4 µM]	-22%	-9%	?
CCn1c(/C=C2/C(=O)N(C)c3ccccc32)nc2ccccc2c1=O	-29%	-28%[57.1 µM]	35µM*	?	50µM*
O=C1NC(=S)S/C1=C\c1coc2ccccc2c1=O	2%	?	?	33%	50µM*
O=C1ON=C(c2cccc([N+](=O)[O-])c2)/C1=C/c1ccc(O)cc1	-61%	-3%[11.4 µM]	?	-14%	22µM*
COc1ccc(C(=O)NC(=S)N2CCNC(=O)C2)cc1Br	-3%	35µM*	?	-16%	·
C/C=C(/C)C(=O)Nc1cccc(C2=NOC3(C2)C[C@@H](C(N)=O)N(C(=O)CCCCC)C3)c1 (stereo not given in full)	7%	-22%	3%	32%	3%[59 µM]
O=C(COc1ccccc1)N1CCN(c2ccc([N+](=O)[O-])c(N3CCCCC3)c2)CC1	12%	?	?	-24%	?
Cc1ccc(N2CCN(S(=O)(=O)c3ccc4c(c3)NC(=O)C(C)C(=O)N4)CC2C)cc1 (stereo not given)	9%	-20%	?	22%	-1%
O=C(CCc1ccccc1)N1CCN(C(=O)CCc2ccccc2)CC1	·	0%	·	0%	·
Cc1ccoc1C(=O)NCc1occc1C(=O)O	10%	?	?	-3%	45µM*
Cc1ccc2oc(=O)n(CCNC(=O)Nc3ccc(Cl)cc3)c2c1	·	-17%	-8%	39%	2%[59 µM]
CC(NC(=O)COC(=O)c1cc([N+](=O)[O-])ccc1N1CCOCC1)c1ccc(F)cc1 (stereo not given)	·	?	50µM*	9%	?
O=C(N/N=C/c1ccc(-c2ccc(Cl)c(C(=O)O)c2)o1)c1cc2c(ccc3ccccc32)o1	?	-8%[11.4 µM]	28µM*	?	·
COc1ccccc1-n1c(Cc2cccs2)n[nH]c1=S	14%	-10%	-7%	33%	3.5µM*
COc1ccc(S(=O)(=O)N/N=C(/C)c2ccco2)cc1	-6%	-10%	-2%	25%	55%
CCCOc1ccc(N2C(=O)CC(NCCc3ccc(S(N)(=O)=O)cc3)C2=O)cc1 (stereo not given)	5%	-7%	2%	25%	35µM*
Cc1ccc(NC(=O)Cn2c(=O)n(Cc3nc(C)no3)c(=O)c3ccccc32)c(Cl)c1	·	-16%	-7%	-3%	-8%[59 µM]
Cc1oc(C(=O)O)cc1COc1ccc2c3c(c(=O)oc2c1C)CCC3	3%	2%	13µM*	17%	50µM*
C#CCOCCOCCOCCNc1nc(N2CCN(C(=O)CCCCCCCCCCNC(=O)[C@@H](CCSC)n3cc(CCO)nn3)CC2)nc(N2CCN(C(=O)CCCCCCCCCCNC(=O)[C@H](CCSC)n3cc(CCO)nn3)CC2)n1	·	-13%	8%	45%	28%[2.33 µM]
CCCN1CCC(NC(=S)Nc2ccc(OC)c(OC)c2)CC1	-5%	-8%	-11%	56%	50µM*
C=C(C)CN(CC)c1nc(N)c2c(N)nc3c(c2c1C#N)CC(=O)N3C12CC3CC(CC(C3)C1)C2	-12%	-22%[57.1 µM]	-29%	-25%	13%
COCCCNCCOCCOc1c(OC)cccc1OC	15%	-8%	6%	36%	-47%
COc1cc(OC)cc(C(=O)NCC(=O)OCC(=O)c2ccc3c(c2)-c2ccccc2C3)c1	-9%	-11%	10%	45%	35µM*
SMILES	Sfp PPTase inh	JMJD2A Tudor	BAZ2B inh	HP1b binding inh	G9a inh
O=C(NNc1ccc(O)cc1)c1ccc(Br)cc1	13µM*	?	?	?	1.6µM*
CCn1cc(C(=O)NCc2cccnc2)c2cc(OC)c(OC)cc2c1=O	2%	-23%	9%	19%	11µM*
CCOCCCn1c(-c2ccc(Cl)cc2)n[nH]c1=S	6%	4µM*	-6%	-21%	1.8µM*
CCOc1ccc(NC(=O)Cn2cc(C(=O)c3ccccc3)c(=O)c3cc4c(cc32)OCO4)cc1	·	-16%	-4%	24%	-32%[59 µM]
O=C(CCS(=O)(=O)c1ccccc1)N(Cc1cccnc1)c1nc2c(Cl)cccc2s1	·	-15%	2%	45%	-7%[59 µM]
CCOC(=O)C1CCCN(C2=NC(=O)/C(=C/c3ccc(O)c(OCC)c3)S2)C1 (stereo not given)	12%	-11%	-12%	20%	-26%
CC1=Nc2ccccc2/C1=C/c1sc(=S)n(-c2cccc(C(=O)O)c2)c1O	5%	?	?	?	25µM*
C/C=C\C=C/C(=O)Nc1cccc(C2=NOC3(C2)C[C@H](C(N)=O)N(C(=O)Cc2ccc([N+](=O)[O-])cc2)C3)c1 (stereo not given in full)	13µM*	79µM*	-22%	?	?
O=C(NNC(=S)Nc1ccccc1)c1ccccc1[N+](=O)[O-]	14%	-20%	-14%	13%	32µM*
COC(=O)CNC(=O)CNC(=O)c1nn(-c2ccc(OC)c(OC)c2)c(=O)c2ccccc12	16%	-6%	3%	26%	10%
CSc1nsc(SCC(=O)Nc2ccccc2C(N)=O)n1	2%	-6%	-3%	13%	79µM*
CCn1cc(C(=O)NCCCN(C)C)c(=O)c2cc(F)c(N3CCN(C)CC3)cc21	20%	-8%	2%	30%	35µM*
Cc1noc(C)c1CC(=O)NC1CC(C)(C)Cc2c1cnn2-c1ccccc1 (stereo not given)	13%	-2%	-1%	37%	-16%
O=C(O)C1CCCCC1C(=O)Nc1cccc(Br)c1 (stereo not given)	·	25µM*	?	25µM*	16%[2.33 µM]
CCCCC(=O)Nc1c(O)c2ccccc2[nH]c1=O	10%	1%	3%	38%	?
Cc1cc(O)c2c(c1)C(=O)c1cccc(O)c1C2=O	-7%	·	-31%	·	?
COc1cccc(CNC(=O)CCC2CCCN(C(=O)c3cccnc3SC)C2)c1 (stereo not given)	3%	40µM*	7%	4%	-1%
CCC(Oc1ccc2c(c1)C(=O)CC(C)(C)O2)C(=O)NCCN1CCCCCC1 (stereo not given)	?	45µM*	?	?	13µM*
CC(C)c1ccccc1NC(=O)Cn1cnc2c1c(=O)n(C)c(=O)n2C	·	-7%	0%	35%	-26%[59 µM]
Cc1nc(-c2ccc(F)cc2)c(CC(=O)N(C)CC(=O)Nc2ccccc2Br)s1	·	-21%	-3%	5%	9%[2.33 µM]
Cn1ccnc1C(O)c1ccco1 (stereo not given)	?	56µM*	4%	-7%	?
CCOc1ccc(NC(=O)COC(=O)Cc2ccc(S(=O)(=O)N3CCOCC3)s2)cc1	7%	-31%	?	8%	40µM*
Cc1cn(CCC(=O)Nc2ccccc2N2CCOCC2)c2ccccc12	-4%	-23%	-35%	-3%	-15%
O=C(Nc1cc(S(=O)(=O)N2CCOCC2)ccc1O)c1ccc2c(c1)S(=O)(=O)c1ccccc1C2=O	20µM*	?	?	?	4.5µM*
